Measurements taken from PubChem BioAssay AID590 (National Center for Advancing Translational Sciences (NCATS), 2007).
The campaign covered roughly 59,000 compounds. About 6,500 (11%) were called active. Inconclusive results (about 15%) are left out. Cut-off read from the data, not from the text of the source: active = max dye-equivalent concentration above about 10 nM; inconclusive = mostly about 1.1 nM to 9.6 nM; inactive = weaker than that. The entries come from a sample that favours actives as a whole.

Assay: qHTS Assay for Spectroscopic Profiling in A350 Spectral Region
Conditions: Compound autofluorescence, 340/450 nm, Alexa 350 dye-equivalents; stronger effect = higher value

Max dye-equivalent concentration, inactive:
CSc1nc(N)c(C#N)c(-c2ccccc2Cl)c1C#N
COc1ccc(OCC(=O)OCC(=O)Nc2ccc(S(=O)(=O)N3CCCCC3)cc2)cc1
COC(=O)COc1ccc(S(=O)(=O)Nc2ccc(NC(C)=O)cc2)cc1
CCOc1ccccc1Nc1nnc(SCC(=O)Nc2cc(C)on2)s1
O=C(c1cc(C(F)(F)F)cc(C(F)(F)F)c1)N1CCC[C@@]2(CCN(c3ccccn3)C2)C1
Cn1cccc1C(=O)Nc1nccs1
CCc1nc2oc3ccccc3c(=O)c2c(=O)n1Cc1ccc(OC)cc1
COC(=O)C1=C(C)NC(=O)NC1/C=C/c1ccccc1 (stereo not drawn)
CCOC(=O)CNC(=O)CSc1nnc(COc2ccc(Cl)cc2)n1CC
CCOc1ccc(-c2nnn(CC(=O)N3CCN(c4ccc(OC)cc4)CC3)n2)cc1OCC
Cc1ccc(S(=O)(=O)N2CCN(Cc3cccc(C)c3O)CC2)cc1
COc1ccc(N2CCN(C3CC(=O)N(c4ccc5c(c4)OCCO5)C3=O)CC2)cc1 (stereo not drawn)
COc1c(C)cccc1C(=O)Nc1cc(Cl)ccc1N1CCOCC1
O=C(Cn1nc(C(F)(F)F)c2c1CCC2)NCc1ccc(F)cc1
O=C(Nc1ccncc1)c1c(F)cccc1F
Cc1nnc2sc(-c3ccco3)nn12
Cc1ccc(C(=O)OCC(=O)NCc2ccc3c(c2)OCO3)s1
COc1ccc(N2C(=O)CN=C2Nc2cccc(C)c2C)cc1OC
COc1ccc(C(=O)NCc2cn3ccccc3n2)cc1
O=C(c1cnccn1)N1CCC2(CCCN(Cc3ccccc3)C2)CC1
CCCN1Cc2cccc(C(=O)NCc3ccccc3)c2C1=O
Cc1cc2c(cc1C)NC(c1ccccn1)C1=C(CC(C)(C)CC1=O)N2 (stereo not drawn)
Cc1ccc(S(=O)(=O)N(C)CC(=O)NC2CCCC2)cc1
CCOCCN(C=O)c1cccc(OC)c1
Cc1cc(C)c(C(=O)CN2C(=O)CCC2=O)cc1C
CCCc1cc(=O)[nH]c(SCc2ccc(C#N)cc2)n1
COC(=O)Cc1cc(=O)n(-c2nc3ccccc3s2)[nH]1
O=C(CSc1nc2ccccc2[nH]1)c1cccs1
Cc1cc(O)ccc1-c1cnc2ccccc2n1
CCN1C(=O)/C(=C\N2CCN(c3cccc(Cl)c3)CC2)SC1=S
Cc1ccc(SCCN2C(=O)NC(C)(C)C2=O)cc1
CCc1nnc(NS(=O)(=O)c2ccc(NS(=O)(=O)c3ccccc3)cc2)s1
CCCC[C@H]1C(=O)N(c2ccccc2)N(c2ccc(O)cc2)C1=O
Cc1ccc(C(C(=O)NC2CCCC2)N(Cc2ccco2)C(=O)CCC(=O)Nc2ccccn2)cc1 (stereo not drawn)
CCc1cc2c(=O)c(-c3ccon3)c(N)oc2cc1OC
Cc1ccc2nc(CC(=O)c3ccc4ccccc4c3)c(=O)[nH]c2c1
COc1ccccc1NC(=O)CSc1nnc(Cn2nnc(-c3ccccc3)n2)n1-c1ccccc1
CN1CCC2(CC1)NC(=O)NC2=O
O=C(CN(Cc1ccccc1)C(=O)c1ccc2c(c1)OCCO2)NCc1ccc2c(c1)OCO2
CCSc1nc(=S)n(CC)c(C)c1C(C)=O
O=C(c1csnn1)N1CCC[C@@]2(CCN(c3cccc(-c4ccccc4)c3)C2)C1
O=C(NCCN1CCOCC1)c1c(F)c(F)c(F)c(F)c1F
Cc1ccc2c(NC(=O)C3CC3)cccc2n1
COC(=O)c1ccc(CSc2nncn2C)cc1
O=C(CCCN1C(=O)CCC1=O)Nc1ccc(Cl)c(C(F)(F)F)c1
COc1ccccc1-c1nc(NCCNC(C)=O)c2ccccc2n1
CC1CCCN(c2ccc(C(=O)NCCc3ccccc3)cn2)C1 (stereo not drawn)
CC(=O)Oc1cccc(N2C(=O)CC(Nc3ccc(N4CCOCC4)cc3)C2=O)c1 (stereo not drawn)
COc1ccc(-n2c(=O)c(-c3cn(C)c4ccccc34)nc3cnc(OC)nc32)cc1
CCn1nnc(NC(=O)c2c(OC)cccc2OC)n1
COc1cccc(NC(=O)c2ccccc2SC)c1
CCC(C)(C)n1nnnc1C(c1cccs1)N1CCN(Cc2ccccc2)CC1 (stereo not drawn)
CCC(Oc1ccccc1)C(=O)NCc1cccnc1 (stereo not drawn)
O=C(COC(=O)c1ccc(Oc2ccccc2)cc1)Nc1nnc(-c2ccccc2)o1
O=C(Nc1cc(N2CCOCC2)ncn1)NC1(C(F)(F)F)Oc2ccc(Cl)cc2O1 (stereo not drawn)
O=C(CN(c1ccc2c(c1)OCCO2)S(=O)(=O)c1ccccc1)Nc1ccc2c(c1)OCO2
O=C(Nc1ccc(S(=O)(=O)N2CCCCC2)cc1)c1cnccn1
Cc1cc(=O)[nH]c(SCc2cc(Cl)ccc2OC(F)F)n1
COc1cc(NC(=O)N2CCOCC2)cc(OC)c1
O=C(CSc1nnc(-c2ccccn2)n1-c1ccccc1)Nc1ccc2c(c1)OCO2
Cc1ccsc1C(=O)OCC(=O)c1cc2ccccc2o1
CC1CN(C2CCN(C(=O)COc3ccccc3)CC2)CC(C)O1 (stereo not drawn)
Fc1ccc2nc(N3CCCCC3)sc2c1
COc1cccc(Cn2c(=O)c(-c3cc(F)cc(F)c3)nc3cnc(OC)nc32)c1
CCN1CCCC1CNC(=O)Cn1cnc2ccc(S(=O)(=O)N3CCC(C)CC3)cc2c1=O (stereo not drawn)
CCOC(=O)N1CCN(C(=O)CNC(=O)Cc2ccc(Cl)cc2)CC1
CC1(C)C(=O)C2(CCCCC2)C(=O)OC1c1cccs1 (stereo not drawn)
CC(C)c1nc(-c2ccccn2)no1
O=C(NCc1cccnc1)c1cn(-c2ccccc2)nc1-c1cccs1
COc1ccc2[nH]cc(CCNc3cc(-c4ccccc4CN(C)C)ncn3)c2c1
Fc1ccccc1OCCCCn1cncn1
CCn1c(Cc2ccccc2)nnc1SCc1nc2ccccc2c(=O)[nH]1
O=C(Nc1ccccc1F)c1cc(S(=O)(=O)N2CCCCC2)cs1
OCCN1CCN(CC/C=C2\c3ccccc3Sc3ccc(C(F)(F)F)cc32)CC1
COC(=O)c1c(NC(=O)CSc2nc3c(c(=O)n(C)c(=O)n3C)n2C(C)C)sc(C)c1C
CCOC(=O)c1c(C(C#N)C#N)cc(C)nc1C
Cc1ccc(-c2nc(COC(=O)c3c(C)noc3C)cs2)cc1
CSc1nnc(-c2ccncc2)n1CCCN1CCCC1=O
O=C(O)CCC(=O)Nc1ccc(N2CCOCC2)cc1
O=C(Cn1c(=O)n(Cc2ccco2)c(=O)c2ccccc21)NCC1CCCO1 (stereo not drawn)
O=P(c1ccc2c(c1)OCCO2)(N1CCOCC1)N1CCOCC1
C=CCn1c(CC(=O)Nc2cccc(OC)c2)nnc1SCC(=O)NC1CCCCC1
Cn1c(SCC(=O)OC2CCCCC2)nnc1-c1ccc(S(=O)(=O)N2CCCC2)cc1
COc1cc(NS(=O)(=O)c2ccc(NC(C)=O)cc2)cc(OC)c1
O=S1(=O)CCN2C(=N1)SC1=C2CCN(Cc2ccccc2)C1
CC1(C)Cc2ccccc2-c2nc(CN3CCOCC3)[nH]c(=O)c21
COc1ccc(-c2nc3n(c2Br)CCC3)cc1

Max dye-equivalent concentration, active:
Cc1cc(C)c2nc(N3CCCC3)c(C#N)cc2c1 130 nM
COCCn1c(=O)[nH]c2cc(C(=O)NCc3cccnc3)ccc2c1=O 38 nM
Fc1ccc2[nH]c3c(N4CCSCC4)ncnc3c2c1 13 nM
Cc1ccc(OCC(=O)Nc2ccc(-c3nc4ncccc4o3)cc2)cc1 25 nM
O=C(CC1Nc2ccccc2NC1=O)Nc1ccccc1 (stereo not drawn) 100 nM
COc1cccc(N2CC(C(=O)Nc3c(C)cccc3C)CC2=O)c1 (stereo not drawn) 19 nM
C#CCN1C(=O)C(O)(CC(=O)c2cc(OC)ccc2OC)c2ccccc21 (stereo not drawn) 14 nM
Cc1cccn2c(=O)c3cc(C#N)c(=NC(=O)c4cccnc4)n(CC4CCCO4)c3nc12 (stereo not drawn) 4000 nM
CCOc1cc(NC(=O)c2ccco2)c(OCC)cc1NC(=O)COc1ccccc1 78 nM
COCCn1c(=O)c(-c2ccc(OC)cc2)nc2cnc(Oc3cccc(Cl)c3)nc21 13 nM
Cc1cc(N2CCCC2)n2nc(C)c(-c3ccccc3)c2n1 220 nM
COc1ccc(-c2ccnc(SCC(=O)N3CCOCC3)n2)cc1 100 nM
CCOc1ccc2[nH]c(=O)c(CN(Cc3nnnn3CCc3ccccc3)CC3CCCO3)cc2c1 (stereo not drawn) 76 nM
Cc1ccc2nc(NCCCNC(=O)c3cnccn3)c(C#N)cc2c1 220 nM
Fc1ccc(-c2nnc3sc(-c4ccc5c(c4)OCO5)nn23)cc1 36 nM
Cc1nc(NCc2ccccc2)c(C(N)=O)c2c1COC(C)(C)C2 150 nM
N#Cc1c2c(c(-c3ccccc3)[nH]c1=O)CCCC2 20 nM
CCn1c(=N)c(C(=O)NCCCOC)cc2c(=O)n3cccc(C)c3nc21 20000 nM
N#Cc1c(N)n(CCOC(=O)c2ccc(Cl)cc2)c2nc3ccccc3nc12 610 nM
COc1ccc(C2=CC(c3cccc(OC)c3)n3nnnc3N2)cc1 (stereo not drawn) 15 nM
CCCn1c(=NC(C)=O)c(C(=O)OCC)cc2c(=O)n3ccccc3nc21 4900 nM
